Test results: PubChem BioAssay (NCATS)
Where “and” joins values, the source holds several entries; their conditions need not be identical. Identical values can stand only once. Records with an inconclusive call do not appear. Values without a mark were called inactive. Calls of active or inactive are those of the source. Calls follow the shape of the dose curve; as a rule, active = well fitted cell-killing curve with a large enough effect; inconclusive = small, poorly fitted or top-dose-only effect; inactive = flat fitted curve, though single readings scatter.

Columns and labels:
[1] = Cellular viability qHTS for adrenocortical cancer (ACC) cell line SW-13 (AID 1963989); conditions: SW-13 ACC cells viability, CellTiter-Glo, 48 h; activity (max response): stronger effect = lower value; also: nearly all actives have a fitted effect of over 65% in size;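 as to activity (max response): cells grown in serum-free medium with ITS supplement; % is scaled to controls: 0 for no effect and ±100 for the full control effect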
In short: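 Here, serum-free SW-13 cultures were dosed up to 46 uM. Following 48 h, ATP-dependent luminescence (CellTiter-Glo) reported viable cells, and logistic modeling produced IC50 values.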

[2] = Cellular viability qHTS for adrenocortical cancer (ACC) cell line NCI-H295R (AID 1963990); also: nearly all actives have a fitted effect of over 60% in size;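 as to activity change, negative = viability loss: 0% = DMSO only wells and -100% = full killing with cytotoxic reference compound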
In short: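 Viability of NCI-H295R after 48 h of treatment (final up to 46 uM) measured through cellular ATP luminescence.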
Potency is read from the fitted curve at half-maximal effect.

With Cc1ccccc1C(=O)N1CC/C(=N\OS(=O)(=O)O)c2ccc(Cl)cc21 the activity (max response) [1] was 5.63% and the Potency [2] was “inactive”.
For C=C[C@@]1(C)CC(=O)[C@]2(O)[C@@]3(C)[C@@H](O)CCC(C)(C)[C@@H]3[C@H](O)[C@H](OC(C)=O)[C@@]2(C)O1, the activity (max response) [1] was 4.29% and the Potency [2] was “inactive”.
With O=C(O)CCNc1cc(N2CCc3ccccc3CC2)nc(-c2cccnc2)n1 the activity (max response) [1] was -9.23% and the Potency [2] was “inactive”.
With COc1cc(-c2cn(C)c(=O)c3cnccc23)c(OC)cc1CN(C)C the activity (max response) [1] was 19.4% and the Potency [2] was “inactive”.
In the case of CC(Oc1c(Cl)cccc1Cl)C1=NCCN1 (stereo not drawn), the activity (max response) [1] is reported as 12.6% and the Potency [2] is reported as “inactive”.
With Clc1cccc(-c2ccc(-c3nnc(CCCc4ccc5cccnc5n4)o3)cc2)c1 the activity (max response) [1] was -11.9% and the Potency [2] was “inactive”.
For CCOc1ccccc1O[C@H](c1ccccc1)[C@H]1CNCCO1, the activity (max response) [1] was -2.45% and the Potency [2] was “inactive”.
In the case of CC(C)N(CCCNC(=O)Nc1ccc(C(C)(C)C)cc1)C[C@H]1O[C@@H](n2ccc3c(N)ncnc32)[C@H](O)[C@@H]1O, the activity (max response) [1] is reported as -3.92% and the Potency [2] is reported as “inactive”.
For COc1ccc(C(=O)C2CCN(CC(=O)N(Cc3nc4c(c(=O)[nH]3)COCC4)CC3CC3)CC2)cc1, the activity (max response) [1] was 0.295% and the Potency [2] was “inactive”.
In the case of CN1CCC(=C2c3ccccc3CCc3cccnc32)CC1, the activity (max response) [1] is reported as 5.98% and the Potency [2] is reported as “inactive”.
In the case of CC(=O)Oc1ccc(C(=C2CCCCC2)c2ccc(OC(C)=O)cc2)cc1, the activity (max response) [1] is reported as -5.44% and the Potency [2] is reported as “inactive”.
With CC(C)C(N)C(=O)OCC(CO)OCn1cnc2c(=O)[nH]c(N)nc21 (stereo not drawn) the activity (max response) [1] was -23% and the Potency [2] was “inactive”.
For C[C@@H](O)[C@H]1C(=O)N2C(C(=O)O)=C(S[C@@H]3CN[C@H](CNS(N)(=O)=O)C3)[C@H](C)[C@H]12, the activity (max response) [1] was 7.35% and the Potency [2] was “inactive”.
For CCn1nc(C(=O)O)c(=O)c2cc3c(cc21)OCO3, the activity (max response) [1] was 1.15% and the Potency [2] was “inactive”.
In the case of CCOC(=O)OC(C)OC(=O)[C@@H]1N2C(=O)[C@@H](NC(=O)[C@H](N)c3ccccc3)[C@H]2SC1(C)C (stereo partly drawn), the activity (max response) [1] is reported as 4.54% and the Potency [2] is reported as “inactive”.
In the case of COc1cc(/C=C(\C#N)C(=O)Nc2nnc(C(F)(F)F)s2)ccc1OCc1ccc(C(F)(F)F)cc1C(F)(F)F, the activity (max response) [1] is reported as -15.8% and the Potency [2] is reported as “inactive”.
In the case of O=C(c1cc(O)c(O)c(O)c1)c1ccc(O)c(O)c1O, the activity (max response) [1] is reported as 4.03% and the Potency [2] is reported as “inactive”.
With CC(=O)Nc1ccc(C(=O)NC(C)(C)C)cc1 the activity (max response) [1] was -16.7% and the Potency [2] was “inactive”.
With COc1ccc(-c2oc3c(CC=C(C)C)c(OC4O[C@H](CO)[C@@H](O)[C@H](O)[C@H]4O)cc(O)c3c(=O)c2OC2O[C@@H](C)[C@H](O)[C@@H](O)[C@H]2O)cc1 (stereo partly drawn) the activity (max response) [1] was 7.81% and the Potency [2] was “inactive”.
With C=CC(=O)Nc1cccc(Nc2nc(Nc3ccc(NC4CN(CCF)C4)cc3OC)ncc2C(F)(F)F)c1 the Potency [1] was 2.51 µM (active) and the Potency [2] was 8.91 µM (active).
For Cc1ncc([N+](=O)[O-])n1CC(O)CCl (stereo not drawn), the activity (max response) [1] was -4.94% and the Potency [2] was “inactive”.
In the case of Cc1onc(-c2ccc(F)cc2)c1COc1ccc(C(=O)N2CCS(=O)(=O)CC2)cn1, the activity (max response) [1] is reported as -15% and the Potency [2] is reported as “inactive”.
In the case of CC#Cc1cncc(-c2ccc3c(c2)[C@@]2(N=C(C)C(N)=N2)C2(CCC(OC)CC2)C3)c1 (stereo partly drawn), the activity (max response) [1] is reported as -4.31% and the Potency [2] is reported as “inactive”.
In the case of NC(N)=NC(=O)Cc1c(Cl)cccc1Cl, the activity (max response) [1] is reported as -7.72% and the Potency [2] is reported as “inactive”.
In the case of C[N+]1(C)CCC(OC(=O)C(O)(c2ccccc2)C2CCCC2)C1 (stereo not drawn), the activity (max response) [1] is reported as 7.55% and the Potency [2] is reported as “inactive”.
For c1ccc(CNCCNCc2ccccc2)cc1, the activity (max response) [1] was -0.207% and the Potency [2] was “inactive”.
For OC[C@H]1O[C@@H](Oc2cc(O)cc(/C=C/c3ccc(O)cc3)c2)[C@H](O)[C@@H](O)[C@@H]1O, the activity (max response) [1] was 7.59% and the Potency [2] was “inactive”.
For COCCNc1cc(NC(=O)N2CCCc3cc(CN4CCN(C)CC4=O)c(C=O)nc32)ncc1C#N, the activity (max response) [1] was -2.64% and the activity change, negative = viability loss [2] was -1.4% [at 9.17 µM].
For CN/C(=C\[N+](=O)[O-])NCCSCc1ccc(CN(C)C)o1, the activity (max response) [1] was 0.385% and the Potency [2] was “inactive”.
In the case of Cn1cc(-c2nc(N[C@@H]3CCCC[C@@H]3N)c(F)c3c2C(=O)NC3)cn1, the activity (max response) [1] is reported as 8.72% and the activity change, negative = viability loss [2] is reported as 0.124% [at 3.81 µM].
In the case of Cn1c(-c2ccccc2C(F)(F)F)nnc1C12CCC(c3noc(C4CC(F)(F)C4)n3)(CC1)CC2, the activity (max response) [1] is reported as -6.22% and the Potency [2] is reported as “inactive”.
With Cc1ccc(O)c2ncccc12 the activity (max response) [1] was 11.9% and the Potency [2] was 20.6 µM (active).
With CC(=O)CC/C=C(\C)CC/C=C(\C)CC/C=C(\C)CCC=C(C)C the activity (max response) [1] was 9.79% and the Potency [2] was “inactive”.
With COc1c(C)cc(NC(=O)c2nn(Cc3ccc(F)cc3)c3c2CN(C(=O)c2ccc[nH]2)C[C@]3(C)C(N)=O)cc1C the activity (max response) [1] was -5.75% and the Potency [2] was “inactive”.
With CC1=C2[N-][C@H]([C@H](CC(N)=O)[C@@]2(C)CCC(=O)NC[C@@H](C)OP(=O)([O-])O[C@H]2[C@@H](O)[C@@H](n3cnc4cc(C)c(C)cc43)O[C@@H]2CO)[C@]2(C)N=C(C(C)=C3N=C(C=C4N=C1[C@@H](CCC(N)=O)C4(C)C)[C@@H](CCC(N)=O)[C@]3(C)CC(N)=O)[C@@H](CCC(N)=O)[C@]2(C)CC(N)=O.O.[Co+2] the activity (max response) [1] was -17.2% and the Potency [2] was “inactive”.
In the case of COc1ccc(-n2cnc3cc(C(=O)N4CCCCC4)ccc32)cc1, the activity (max response) [1] is reported as -10.1% and the Potency [2] is reported as “inactive”.
With CCN(CCCCOC(=O)c1ccc(OC)c(OC)c1)C(C)Cc1ccc(OC)cc1 (stereo not drawn) the activity (max response) [1] was -18.6% and the Potency [2] was “inactive”.
With COCCOC(=O)C1=C(C)NC(C)=C(C(=O)OC(C)C)C1c1cccc([N+](=O)[O-])c1 (stereo not drawn) the activity (max response) [1] was 7.46% and the Potency [2] was “inactive”.
For CC[N+](C)(CC)CCOC(=O)C(O)(c1ccccc1)C1CCCCC1 (stereo not drawn), the activity (max response) [1] was 7.72% and the Potency [2] was “inactive”.
With COc1ccc(CCN(C)CCCC(C#N)(c2ccc(OC)c(OC)c2)C(C)C)cc1OC (stereo not drawn) the activity (max response) [1] was -2.85% and -16.8% and the Potency [2] was “inactive”.
For COc1cccc(-c2c(C)n(Cc3c(F)cccc3C(F)(F)F)c(=O)n(C[C@H](NCCCC(=O)O)c3ccccc3)c2=O)c1F, the activity (max response) [1] was 3.23% and 7.63% and the Potency [2] was “inactive”.
For C[C@H](Nc1nc(N[C@H](C)C(F)(F)F)nc(-c2cccc(Cl)n2)n1)C(F)(F)F, the activity (max response) [1] was -11.6% and the Potency [2] was “inactive”.
With CNC(=O)c1c(I)c(NC(=O)CCCCC(=O)Nc2c(I)c(C(=O)O)c(I)c(C(=O)NC)c2I)c(I)c(C(=O)O)c1I the activity (max response) [1] was -7.54% and the Potency [2] was “inactive”.
For C[C@]12CC[C@H](O)CC1=CC[C@@H]1[C@@H]2CC[C@]2(C)C(c3cccnc3)=CC[C@@H]12, the activity (max response) [1] was 2.71% and the Potency [2] was “inactive”.
In the case of Nc1ccc(O)cc1, the activity (max response) [1] is reported as 0.149% and the Potency [2] is reported as “inactive”.
For CCN(CC)CCOC(=O)C(c1ccccc1)c1ccccc1, the activity (max response) [1] was 0.334% and the Potency [2] was “inactive”.
With C[C@]12CCC(=O)C=C1CC[C@@H]1[C@@H]2[C@@H](O)C[C@@]2(C)[C@H]1CC[C@]2(O)C(=O)CO the activity (max response) [1] was 8.55% and 7.07% and the Potency [2] was “inactive”.
With O=C(OCC(COC(=O)c1cccnc1)(COC(=O)c1cccnc1)COC(=O)c1cccnc1)c1cccnc1 the activity (max response) [1] was -1.24% and the Potency [2] was “inactive”.
In the case of CCN1C(=O)c2ccccc2C1Nc1ccc(OCCN2CCCCC2)cc1 (stereo not drawn), the activity (max response) [1] is reported as 0.694% and the Potency [2] is reported as “inactive”.
